# Results from the supplement of paper PMC8728848.
# Many of the other results were omitted from the sample, so the strongest signals are more common in it than they were.
# B1: Gal 3 (Homo sapiens), P17931 (protein)
# chain: MADNFSLHDALSGSGNPNPQGWPGAWGNQPAGAGGYPGASYPGAYPGQAPPGAYPGQAPPGAYHGAPGAYPGAPAPGVYPGPPSGPGAYPSSGQPSAPGAYPATGPYGAPAGPLIVPYNLPLPGGVVPRMLITILGTVKPNANSILDFQRGNDVAFHFNPRFNENNRRVIVCNTKLDNNWGREERQSVFPFESGKPFKIQVLVEPDHFKVAVNDAHLLQYNHRVKKLNEISKLGISGDIDLTSASYTMI
# Legend:
# Experiment in all cases: glycan array binding signal (z-score within array); higher = stronger binding
# Settings in all cases: glycan notation: IUPAC condensed, linker removed; mutation: R144S
# [1] = target: Fuc(a1-2)Gal(b1-3)GlcNAc(b1-3)[Fuc(a1-3)[Gal(b1-4)]GlcNAc(b1-6)]Gal(b1-4)Glc
# Procedure, shortened: (§1)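 Columns mapping to the same glycan were averaged after glycan names were converted to IUPAC-condensed notation. The data come from 3228 arrays in the Consortium for Functional Glycomics database, limited to those with an available protein sequence. Binding is reported as a within-array Z-score averaged across arrays of one protein sequence and across linkers.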
# Fuc(a1-2)Gal(b1-4)Glc6S = target: Fuc(a1-2)Gal(b1-4)Glc6S
# Procedure, shortened: as §1
# [2] = target: Fuc(a1-2)Gal(b1-4)GlcNAc6S
# Procedure, shortened: as §1
# [3] = target: Fuc(a1-2)Gal(b1-4)[Fuc(a1-3)]GlcNAc(b1-3)Gal(b1-4)[Fuc(a1-3)]GlcNAc
# Procedure, shortened: as §1
# [4] = target: Fuc(a1-2)[Gal(a1-3)]Gal(b1-3)GlcNAc(b1-2)Man(a1-3)[Fuc(a1-2)[Gal(a1-3)]Gal(b1-3)GlcNAc(b1-2)Man(a1-6)]Man(b1-4)GlcNAc(b1-4)GlcNAc
# Procedure, shortened: as §1
# [5] = target: Fuc(a1-2)[Gal(a1-3)]Gal(b1-4)GlcNAc(b1-2)Man(a1-3)[Fuc(a1-2)[Gal(a1-3)]Gal(b1-4)GlcNAc(b1-2)Man(a1-6)]Man(b1-4)GlcNAc(b1-4)GlcNAc
# Procedure, shortened: as §1
# [6] = target: Fuc(a1-2)[GalNAc(a1-3)]Gal(b1-3)GlcNAc(b1-2)Man(a1-3)[Fuc(a1-2)[GalNAc(a1-3)]Gal(b1-3)GlcNAc(b1-2)Man(a1-6)]Man(b1-4)GlcNAc(b1-4)GlcNAc
# Procedure, shortened: as §1
# [7] = target: Fuc(a1-2)[GalNAc(a1-3)]Gal(b1-4)GlcNAc(b1-2)Man(a1-3)[Fuc(a1-2)[GalNAc(a1-3)]Gal(b1-4)GlcNAc(b1-2)Man(a1-6)]Man(b1-4)GlcNAc(b1-4)GlcNAc
# Procedure, shortened: as §1
# [8] = target: Fuc(a1-2)[GalNAc(a1-3)]Gal(b1-4)GlcNAc(b1-3)Gal(b1-4)GlcNAc(b1-3)Gal(b1-4)GlcNAc
# Procedure, shortened: as §1
# [9] = target: Fuc(a1-2)[GalNAc(a1-3)]Gal(b1-4)[Fuc(a1-3)]GlcNAc
# Procedure, shortened: as §1
# [10] = target: Fuc(a1-3)[Gal3S(b1-4)]GlcNAc
# Procedure, shortened: as §1
# [11] = target: Gal(a1-4)Gal(b1-3)GlcNAc(b1-2)Man(a1-3)[Gal(a1-4)Gal(b1-3)GlcNAc(b1-2)Man(a1-6)]Man(b1-4)GlcNAc(b1-4)GlcNAc
# Procedure, shortened: as §1
# Gal(a1-4)Gal(b1-4)Glc = target: Gal(a1-4)Gal(b1-4)Glc
# Procedure, shortened: as §1
# [12] = target: Gal(b1-3)GalNAc(a1-3)[Fuc(a1-2)]Gal(b1-4)GlcNAc
# Procedure, shortened: as §1
# [13] = target: Gal(b1-3)GlcNAc(b1-3)Gal(b1-4)GlcNAc(b1-6)[Gal(b1-3)GlcNAc(b1-3)]Gal(b1-4)Glc
# Procedure, shortened: as §1
# [14] = target: Gal(b1-3)[Fuc(a1-4)]GlcNAc(b1-3)Gal(b1-4)[Fuc(a1-3)]GlcNAc
# Procedure, shortened: as §1
# [15] = target: Gal(b1-3)[Neu5Ac(a2-6)]GalNAc
# Procedure, shortened: as §1
# [16] = target: Gal(b1-4)GalNAc(a1-3)[Fuc(a1-2)]Gal(b1-4)GlcNAc
# Procedure, shortened: as §1
# [17] = target: Gal(b1-4)GlcNAc(b1-3)[Gal(b1-4)GlcNAc(b1-6)]Gal(b1-4)GlcNAc
# Procedure, shortened: as §1
# Gal3S(b1-4)GlcNAc6S = target: Gal3S(b1-4)GlcNAc6S
# Procedure, shortened: as §1
# GalNAc(a1-3)Gal = target: GalNAc(a1-3)Gal
# Procedure, shortened: as §1
# [18] = target: GalNAc(b1-3)Gal(a1-4)Gal(b1-4)GlcNAc(b1-3)Gal(b1-4)Glc
# Procedure, shortened: as §1
# GalNAc(b1-3)GalNAc = target: GalNAc(b1-3)GalNAc
# Procedure, shortened: as §1
# [19] = target: GlcNAc(a1-4)Gal(b1-4)GlcNAc(b1-3)Gal(b1-4)Glc
# Procedure, shortened: as §1
# [20] = target: GlcNAc(b1-2)[GlcNAc(b1-4)]Man(a1-3)[GlcNAc(b1-2)Man(a1-6)]Man(b1-4)GlcNAc(b1-4)GlcNAc
# Procedure, shortened: as §1
# [21] = target: GlcNAc(b1-3)Gal(b1-3)GalNAc
# Procedure, shortened: as §1
# GlcNAc(b1-3)Gal(b1-4)Glc = target: GlcNAc(b1-3)Gal(b1-4)Glc
# Procedure, shortened: as §1
# [22] = target: GlcNAc(b1-3)Gal(b1-4)GlcNAc
# Procedure, shortened: as §1
# Man(a1-3)[Man(a1-6)]Man = target: Man(a1-3)[Man(a1-6)]Man
# Procedure, shortened: as §1
# [23] = target: Neu5Ac(a2-3)Gal(b1-4)GlcNAc6S
# Procedure, shortened: as §1
# [24] = target: Neu5Ac(a2-3)Gal(b1-4)[Fuc(a1-3)]GlcNAc(b1-6)[Neu5Ac(a2-3)Gal(b1-3)]GalNAc
# Procedure, shortened: as §1
# [25] = target: Neu5Ac(a2-3)GalNAc(b1-4)GlcNAc
# Procedure, shortened: as §1
# Neu5Ac(a2-6)GalNAc = target: Neu5Ac(a2-6)GalNAc
# Procedure, shortened: as §1
# [26] = target: Neu5Gc(a2-3)Gal(b1-3)GlcNAc
# Procedure, shortened: as §1
# [27] = target: Neu5Gc(b2-6)Gal(b1-4)GlcNAc
# Procedure, shortened: as §1
binder,measurement,setting,value
B1,glycan array binding signal (z-score),[1],0.343
same,glycan array binding signal (z-score),Fuc(a1-2)Gal(b1-4)Glc6S,-0.313
same,glycan array binding signal (z-score),[2],0.788
same,glycan array binding signal (z-score),[3],-0.357
same,glycan array binding signal (z-score),[4],4.81
same,glycan array binding signal (z-score),[5],5.46
same,glycan array binding signal (z-score),[6],6.11
same,glycan array binding signal (z-score),[7],5.95
same,glycan array binding signal (z-score),[8],4.99
same,glycan array binding signal (z-score),[9],-0.356
same,glycan array binding signal (z-score),[10],-0.359
same,glycan array binding signal (z-score),[11],-0.361
same,glycan array binding signal (z-score),Gal(a1-4)Gal(b1-4)Glc,-0.359
same,glycan array binding signal (z-score),[12],4.94
same,glycan array binding signal (z-score),[13],0.34
same,glycan array binding signal (z-score),[14],-0.357
same,glycan array binding signal (z-score),[15],-0.352
same,glycan array binding signal (z-score),[16],5.09
same,glycan array binding signal (z-score),[17],1.2
same,glycan array binding signal (z-score),Gal3S(b1-4)GlcNAc6S,-0.288
same,glycan array binding signal (z-score),GalNAc(a1-3)Gal,-0.354
same,glycan array binding signal (z-score),[18],0.182
same,glycan array binding signal (z-score),GalNAc(b1-3)GalNAc,-0.354
same,glycan array binding signal (z-score),[19],-0.356
same,glycan array binding signal (z-score),[20],-0.341
same,glycan array binding signal (z-score),[21],-0.356
same,glycan array binding signal (z-score),GlcNAc(b1-3)Gal(b1-4)Glc,-0.36
same,glycan array binding signal (z-score),[22],-0.358
same,glycan array binding signal (z-score),Man(a1-3)[Man(a1-6)]Man,-0.354
same,glycan array binding signal (z-score),[23],-0.365
same,glycan array binding signal (z-score),[24],-0.352
same,glycan array binding signal (z-score),[25],-0.363
same,glycan array binding signal (z-score),Neu5Ac(a2-6)GalNAc,-0.364
same,glycan array binding signal (z-score),[26],-0.363
same,glycan array binding signal (z-score),[27],-0.358
